Data on two sequences can be found in article PMC7862700, “An all-to-all approach to the identification of sequence-specific readers for epigenetic DNA modifications on cytosine”.

What all share (test): DAPPL (digital affinity profiling via proximity ligation, sequencing); 10 mM Tris-HCl pH 7.5, 50 mM NaCl, 1 mM DTT, 4% glycerol, room temperature, 30 min; GST-TFs on glutathione beads, 16-mer random dsDNA library, 0.1% formaldehyde crosslink after washing; high values mean tight binding
One assay addresses SPIB (Homo sapiens, UniProt Q01892 1-262). The settings on record: protein: recombinant; tags: N-terminal GST; dsDNA, one strand shown. The method, boiled down:
(§1)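 Human transcription factors were made in yeast as GST fusions, captured on glutathione beads and barcoded with DNA. With a tag-only sample included, the pool was incubated with 200 nmole of a random double-stranded 16-mer DNA library in Tris/NaCl/DTT/glycerol buffer at room temperature for 30 min, then crosslinked with 0.1% formaldehyde after washing, ligated by proximity, amplified and sequenced. For binding signal, each hexamer's read frequency for a factor is divided by its frequency for the tag-only sample.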

A further assay has as its target HSF1 (Homo sapiens, UniProt Q00613 1-529). Conditions: protein: recombinant; tags: N-terminal GST; chain copies: 3; dsDNA, one strand shown. An outline of the steps: as §1
The target in a further assay is ELF4 (Homo sapiens, UniProt Q99607 1-663). The settings on record: protein: recombinant; tags: N-terminal GST; dsDNA, one strand shown. An outline of the steps: as §1
ELF4, sequence (Q99607 whole entry): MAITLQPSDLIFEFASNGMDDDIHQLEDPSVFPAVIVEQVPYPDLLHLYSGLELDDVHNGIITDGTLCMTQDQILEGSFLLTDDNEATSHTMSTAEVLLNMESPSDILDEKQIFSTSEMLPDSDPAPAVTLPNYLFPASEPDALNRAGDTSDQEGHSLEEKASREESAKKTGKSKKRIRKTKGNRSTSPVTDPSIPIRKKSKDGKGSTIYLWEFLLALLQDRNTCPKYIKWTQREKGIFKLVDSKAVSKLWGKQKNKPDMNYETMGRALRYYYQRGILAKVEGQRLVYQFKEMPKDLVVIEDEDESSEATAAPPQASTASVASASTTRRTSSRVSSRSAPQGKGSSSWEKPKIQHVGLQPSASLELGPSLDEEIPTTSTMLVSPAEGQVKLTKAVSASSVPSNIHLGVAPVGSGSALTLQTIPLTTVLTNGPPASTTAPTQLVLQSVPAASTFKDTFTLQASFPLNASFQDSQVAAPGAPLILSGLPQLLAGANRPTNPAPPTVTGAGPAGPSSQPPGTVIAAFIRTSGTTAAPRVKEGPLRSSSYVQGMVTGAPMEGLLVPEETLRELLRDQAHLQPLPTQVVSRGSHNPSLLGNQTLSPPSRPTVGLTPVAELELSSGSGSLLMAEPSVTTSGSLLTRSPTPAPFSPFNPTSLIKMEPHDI
In the next assay the target is T1, ELK4 (Homo sapiens, UniProt P28324-2 1-405).
T1 sequence: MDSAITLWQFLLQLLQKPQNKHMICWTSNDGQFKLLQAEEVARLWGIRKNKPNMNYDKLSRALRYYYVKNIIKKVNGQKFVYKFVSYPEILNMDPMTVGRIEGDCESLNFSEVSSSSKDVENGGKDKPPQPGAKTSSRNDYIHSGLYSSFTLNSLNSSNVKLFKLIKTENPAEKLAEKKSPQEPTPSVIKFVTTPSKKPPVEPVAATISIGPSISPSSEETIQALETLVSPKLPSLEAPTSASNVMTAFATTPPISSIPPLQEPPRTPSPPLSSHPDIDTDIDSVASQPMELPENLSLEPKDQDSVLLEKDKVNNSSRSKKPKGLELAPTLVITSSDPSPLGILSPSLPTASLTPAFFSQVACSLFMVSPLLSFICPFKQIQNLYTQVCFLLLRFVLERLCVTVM
Conditions: protein: recombinant; tags: N-terminal GST; dsDNA, one strand shown. The method, boiled down:
as §1

The target of a further assay is T2, ETV2 (Homo sapiens, UniProt O00321 1-342).
T2 sequence: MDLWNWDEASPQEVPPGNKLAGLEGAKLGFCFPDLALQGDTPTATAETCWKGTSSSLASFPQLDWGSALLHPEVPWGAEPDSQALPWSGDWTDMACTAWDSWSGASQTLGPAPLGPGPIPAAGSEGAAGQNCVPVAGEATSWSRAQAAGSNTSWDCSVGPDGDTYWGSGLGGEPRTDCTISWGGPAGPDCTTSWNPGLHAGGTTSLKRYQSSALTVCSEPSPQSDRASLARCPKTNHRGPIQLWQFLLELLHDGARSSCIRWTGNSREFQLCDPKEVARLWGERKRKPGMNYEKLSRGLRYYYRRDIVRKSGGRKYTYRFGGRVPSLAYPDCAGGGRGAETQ
Conditions: protein: recombinant; tags: N-terminal GST; dsDNA, one strand shown. The method, boiled down:
as §1

For a further assay, the target named is CRX (Homo sapiens, UniProt O43186 1-299). The settings on record: protein: recombinant; tags: N-terminal GST; dsDNA, one strand shown. The method, boiled down:
as §1

In another assay the target is ETV6 (Homo sapiens, UniProt P41212 1-452). The settings on record: protein: recombinant; tags: N-terminal GST; dsDNA, one strand shown. An outline of the steps:
as §1

A further assay concerns the target T3, GABPA (Homo sapiens, UniProt Q06546 1-454).
T3 sequence: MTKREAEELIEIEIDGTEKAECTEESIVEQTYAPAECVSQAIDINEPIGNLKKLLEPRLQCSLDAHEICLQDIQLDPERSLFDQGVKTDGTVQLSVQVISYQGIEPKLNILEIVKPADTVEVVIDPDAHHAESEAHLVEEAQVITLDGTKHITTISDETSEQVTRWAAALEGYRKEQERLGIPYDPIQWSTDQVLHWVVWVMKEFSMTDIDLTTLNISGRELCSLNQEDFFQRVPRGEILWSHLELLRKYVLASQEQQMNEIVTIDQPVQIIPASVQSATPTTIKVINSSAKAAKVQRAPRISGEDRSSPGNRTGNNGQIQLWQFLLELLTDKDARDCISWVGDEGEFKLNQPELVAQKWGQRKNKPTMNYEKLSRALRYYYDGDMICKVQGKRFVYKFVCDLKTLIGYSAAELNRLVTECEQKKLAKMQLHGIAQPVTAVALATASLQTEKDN
Conditions: protein: recombinant; tags: N-terminal GST; dsDNA, one strand shown. The method, boiled down:
as §1

The target in a further assay is ETV1 (Homo sapiens, UniProt P50549 1-477). The settings on record: protein: recombinant; tags: N-terminal GST; dsDNA, one strand shown. The method, boiled down: as §1
ETV1, sequence (P50549 whole entry): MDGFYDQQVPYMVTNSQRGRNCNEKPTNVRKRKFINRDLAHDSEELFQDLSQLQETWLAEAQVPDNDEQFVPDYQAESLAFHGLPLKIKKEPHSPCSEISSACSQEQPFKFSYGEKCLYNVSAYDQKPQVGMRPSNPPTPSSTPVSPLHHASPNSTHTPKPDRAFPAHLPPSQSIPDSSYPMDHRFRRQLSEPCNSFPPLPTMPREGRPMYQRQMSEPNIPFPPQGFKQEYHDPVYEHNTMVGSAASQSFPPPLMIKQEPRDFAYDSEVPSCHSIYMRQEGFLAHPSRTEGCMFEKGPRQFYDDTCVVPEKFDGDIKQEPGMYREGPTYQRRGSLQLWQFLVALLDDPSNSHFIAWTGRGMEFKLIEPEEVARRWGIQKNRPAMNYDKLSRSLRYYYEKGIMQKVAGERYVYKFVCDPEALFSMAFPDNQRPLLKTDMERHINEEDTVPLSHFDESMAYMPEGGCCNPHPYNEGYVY
The next assay has as its target T4, ERF (Homo sapiens, UniProt P50548 1-548).
T4 sequence: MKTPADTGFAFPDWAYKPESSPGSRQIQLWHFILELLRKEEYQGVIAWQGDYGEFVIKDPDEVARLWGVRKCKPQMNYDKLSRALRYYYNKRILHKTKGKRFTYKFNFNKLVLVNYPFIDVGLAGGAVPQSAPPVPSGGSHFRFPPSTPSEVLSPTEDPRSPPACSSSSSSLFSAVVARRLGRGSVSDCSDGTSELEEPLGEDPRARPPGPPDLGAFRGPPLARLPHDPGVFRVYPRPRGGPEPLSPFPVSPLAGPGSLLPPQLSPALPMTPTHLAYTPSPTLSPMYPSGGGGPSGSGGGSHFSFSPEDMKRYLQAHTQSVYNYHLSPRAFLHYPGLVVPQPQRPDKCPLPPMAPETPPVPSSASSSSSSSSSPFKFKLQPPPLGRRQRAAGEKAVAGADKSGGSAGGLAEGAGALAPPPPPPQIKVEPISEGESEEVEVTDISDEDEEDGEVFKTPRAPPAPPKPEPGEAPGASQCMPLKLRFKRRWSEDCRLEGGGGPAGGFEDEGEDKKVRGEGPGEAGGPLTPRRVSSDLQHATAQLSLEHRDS
Conditions: protein: recombinant; tags: N-terminal GST; dsDNA, one strand shown. The method, boiled down: as §1

HSF1, sequence (Q00613 whole entry): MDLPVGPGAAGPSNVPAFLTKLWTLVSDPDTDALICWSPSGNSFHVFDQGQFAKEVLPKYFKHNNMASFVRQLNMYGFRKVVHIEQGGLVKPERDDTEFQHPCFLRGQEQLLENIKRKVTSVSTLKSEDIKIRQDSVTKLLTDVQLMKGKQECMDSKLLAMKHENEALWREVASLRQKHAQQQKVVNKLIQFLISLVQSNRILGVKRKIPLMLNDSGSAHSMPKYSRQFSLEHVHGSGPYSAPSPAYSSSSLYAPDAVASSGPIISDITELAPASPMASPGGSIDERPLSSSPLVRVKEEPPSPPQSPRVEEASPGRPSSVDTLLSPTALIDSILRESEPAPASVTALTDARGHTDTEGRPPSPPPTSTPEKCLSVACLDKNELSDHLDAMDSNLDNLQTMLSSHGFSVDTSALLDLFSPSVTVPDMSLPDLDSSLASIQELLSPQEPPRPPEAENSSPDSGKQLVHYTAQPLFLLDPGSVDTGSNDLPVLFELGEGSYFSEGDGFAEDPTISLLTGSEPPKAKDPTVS
CRX, sequence (O43186 whole entry): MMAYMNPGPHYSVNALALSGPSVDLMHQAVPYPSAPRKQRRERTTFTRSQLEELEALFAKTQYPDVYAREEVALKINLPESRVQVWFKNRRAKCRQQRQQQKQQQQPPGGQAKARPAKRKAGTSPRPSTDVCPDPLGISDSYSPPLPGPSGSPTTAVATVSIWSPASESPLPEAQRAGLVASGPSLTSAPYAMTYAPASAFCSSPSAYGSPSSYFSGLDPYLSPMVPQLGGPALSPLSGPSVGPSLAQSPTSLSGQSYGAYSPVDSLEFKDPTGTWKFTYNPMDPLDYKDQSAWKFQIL
SPIB, sequence (Q01892 whole entry, the tested form may be a part): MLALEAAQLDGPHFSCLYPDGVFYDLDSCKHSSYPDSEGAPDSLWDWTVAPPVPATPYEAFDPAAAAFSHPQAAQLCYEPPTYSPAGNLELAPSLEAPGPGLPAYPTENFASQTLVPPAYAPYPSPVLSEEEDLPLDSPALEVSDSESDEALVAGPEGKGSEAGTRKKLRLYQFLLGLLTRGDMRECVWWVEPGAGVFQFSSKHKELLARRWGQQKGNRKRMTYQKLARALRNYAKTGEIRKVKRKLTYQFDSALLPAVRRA
ETV6, sequence (P41212 whole entry): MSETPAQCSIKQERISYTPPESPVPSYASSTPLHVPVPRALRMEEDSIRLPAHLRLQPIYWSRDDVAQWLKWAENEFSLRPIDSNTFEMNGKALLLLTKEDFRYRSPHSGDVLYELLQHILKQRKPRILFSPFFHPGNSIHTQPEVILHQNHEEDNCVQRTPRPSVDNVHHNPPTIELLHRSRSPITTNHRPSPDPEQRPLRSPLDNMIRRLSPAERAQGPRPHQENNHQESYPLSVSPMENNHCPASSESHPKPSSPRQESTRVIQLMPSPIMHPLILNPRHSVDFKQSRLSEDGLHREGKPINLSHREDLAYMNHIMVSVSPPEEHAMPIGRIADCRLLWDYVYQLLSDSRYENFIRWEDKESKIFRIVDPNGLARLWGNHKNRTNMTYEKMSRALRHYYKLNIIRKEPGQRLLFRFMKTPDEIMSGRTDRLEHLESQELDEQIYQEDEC

For GATAAA, the binding signal in the assay with SPIB is 1.04 fold enrichment (6-mer frequency, TF over GST control); in the assay with HSF1 it was 1.21 fold enrichment (6-mer frequency, TF over GST control); with ELF4, 1.01 fold enrichment (6-mer frequency, TF over GST control); with ELK4 it was 1.02 fold enrichment (6-mer frequency, TF over GST control); in the assay with ETV2 it was 1.12 fold enrichment (6-mer frequency, TF over GST control); with CRX, 1.55 fold enrichment (6-mer frequency, TF over GST control). Also, in the assay with ETV6, the binding signal is 1 fold enrichment (6-mer frequency, TF over GST control).

As for TAGCGC, the binding signal with GABPA is 1.01 fold enrichment (6-mer frequency, TF over GST control); with HSF1, 1.02 fold enrichment (6-mer frequency, TF over GST control); in the assay with ELF4, 1.01 fold enrichment (6-mer frequency, TF over GST control); with CRX it was 1.03 fold enrichment (6-mer frequency, TF over GST control); with ETV1, 1.07 fold enrichment (6-mer frequency, TF over GST control); with ERF, 1.03 fold enrichment (6-mer frequency, TF over GST control).
